Pf growth 48h = inhibits P. falciparum growth in the first generation, 48 h. AID 504832. 310,000 tested, 5.9% active. Potency, µM (titrated, usually from 28.7 µM), most hits filed as inhibitors. P. falciparum luciferase growth in erythrocytes, 48 h
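Here the parasites carry a stable luciferase gene and grow inside erythrocytes in Albumax-based RPMI medium with compound for one erythrocytic cycle. Activity is scored as loss of luminescent signal.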
NS1 function inh = blocks influenza NS1 protein function; Potency, µM (titrated, usually from 46.1 µM); 270,000 tested, 0.4% active; calls by dose curve; further: actives are rising curves; nearly all actives have a fitted effect of over 50% in size
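Compounds were scored for reversing the slow growth caused by influenza A NS1 in S. cerevisiae, measured by optical density at 600 nm. Assay medium contained 2% galactose at pH 6.0; NS1-free yeast of the same strain were the positive control.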
Shiga inhibitor = blocks Shiga toxin action in Vero cells; AID 2315; inhibition, % at 38.7 µM; Vero cells, Shiga toxin protein synthesis inhibition reporter; 290,000 tested, 9.2% active; in the data active means inhibition mostly above about 28%, no sharp cut-off; inactive means mostly below about 43%
Cycloheximide cs = counter-screen for Shiga toxin inhibitors: cycloheximide protein synthesis inhibition; max response, %; cell reporter, cycloheximide protein synthesis inhibition counterscreen; 300,000 tested, 12% active; in the data active means max response mostly above about 13%, no sharp cut-off; inactive means mostly below about 14%; further: read at 38.3 µM for the half of the compounds with a filed dose
Pf growth 96h = inhibits malaria parasite growth, 96 h. P. falciparum luciferase reporter growth, 96 h. Potency, µM (highest dose often 28.7 µM), most hits filed as inhibitors. 320,000 tested, 6.9% active. AID 504834
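Cell-based qHTS: luciferase-tagged P. falciparum in erythrocytes (2% hematocrit, 0.05% parasitemia final) incubated with compounds for 96 hours, 37 C, 5% CO2; luciferase detection reagent then added and luminescence measured.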
Giardia FBPA inh = Giardia lamblia aldolase inhibition. purified Giardia FBPA. Potency, µM (highest dose often 59.6 µM), hits mostly inhibitors. 290,000 tested, 0.71% active. AID 2451; further: nearly all actives have a fitted effect of over 55% in size
Target sequence (A8B2U2 whole entry, looked up): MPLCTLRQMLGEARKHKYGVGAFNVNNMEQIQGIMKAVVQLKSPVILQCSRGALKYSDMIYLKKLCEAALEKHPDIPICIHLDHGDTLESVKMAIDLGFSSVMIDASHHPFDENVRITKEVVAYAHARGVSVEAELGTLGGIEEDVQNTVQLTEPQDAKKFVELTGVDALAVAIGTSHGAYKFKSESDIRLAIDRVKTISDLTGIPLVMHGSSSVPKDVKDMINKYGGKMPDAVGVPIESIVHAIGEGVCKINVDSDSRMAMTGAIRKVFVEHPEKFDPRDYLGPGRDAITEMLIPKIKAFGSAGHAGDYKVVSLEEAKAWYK
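40 nM FBPA preincubated 10 min at RT with compound (up to 57.5 uM final), then substrate plus GAPDH/TPI/NAD/arsenate coupling and diaphorase/resazurin added. Fluorescence read after 20 min at RT, 525/598 nm.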
Numbers stand for hits; - = inactive; ? = inconclusive; . = no result shown; [ ] = another dose, or the depositor's remark. Compounds with a hit are over-represented: about 21% of the library has one in this group of screens. Unless noted, the call rests on the fitted dose curve; in most records, active means well fitted curve in the direction sought with a large enough effect; inconclusive means small, poorly fitted or top-dose-only effect, or another doubt; inactive means no such curve, though single readings can be large; an effect the other way counts as inactive or inconclusive.

SMILES | Pf growth 48h | NS1 function inh | Shiga inhibitor | Cycloheximide cs | Pf growth 96h | Giardia FBPA inh
C=CCn1c(SC(C)C(=O)c2c(N)n(C)c(=O)n(C)c2=O)nnc1-c1ccoc1C (stereo not given) | 11.7µM | . | . | . | 8.28µM | .
Cc1ccccc1NC(=O)C1(NC(=O)c2cccc(N3C(=O)CSC3c3ccccc3)c2)CCCCC1 (stereo not given) | 11.7µM | - | - | - | ? | -
Cc1nc2ccc(NC(=O)CCS(=O)(=O)c3ccccc3)cc2s1 | ? | - | 94.3 | 47.0 | ? | -
C=CCn1c(SCC(=O)Nc2ccc(-c3nc4ccc(C)cc4s3)cc2)nnc1-c1ccncc1 | - | - | - | 19.0 | ? | -
Cc1ccc(Cn2c(=S)[nH]c3ccc(N4CCOCC4)cc3c2=O)o1 | ? | ? | - | 15.6 | - | ?
NC(=O)C1CCN(c2ncnc3c(-c4ccccc4)nsc23)CC1 | - | - | 51 | 50 | - | -
COc1ccccc1CNC(=O)CCCc1ccccc1 | - | - | 64.6 | 23.3 | - | -
Cc1c(NC(=O)c2ccc(CN3CCc4ccccc4C3)cc2)c(=O)n(-c2ccccc2)n1C | ? | - | - | - | ? | ?
Cc1cc(=O)n2c(nc3ccccc32)[nH]1 | ? | - | - | - | ? | -
CC(=O)Oc1ccc2ccccc2c1C(NC(=O)Cc1ccccc1)c1ccc(Cl)cc1 (stereo not given) | 4.7µM | - | - | - | 2.9µM | -
COc1ccc(CNC(=O)C2CCN(S(=O)(=O)c3ccc4c(c3)N(C(C)=O)CCO4)CC2)cc1 | - | - | - | - | - | -
CN(C)CCN1C(=O)c2oc3ccccc3c(=O)c2C1c1ccc(F)cc1 (stereo not given) | ? | - | - | - | ? | -
CCC(=O)c1ccc(OCC(=O)Nc2ccc(N3CCOCC3)cc2N2CCOCC2)cc1 | ? | - | - | - | 2.94µM | .
CCOc1ccc2nc(SCC(=O)Nc3cccc(S(=O)(=O)NC4=NCCCCC4)c3)[nH]c2c1 | 11.7µM | . | - | - | ? | -
NS(=O)(=O)c1ccc(NC(=S)NCc2ccco2)cc1 | - | - | - | - | - | -
O=C(O)CCC1CCCC1 | . | . | - | - | . | -
Cc1ccc(C(=O)Nc2cccc(C(=O)N3CCOCC3)c2)cc1 | . | - | - | - | - | -
Cc1ccc(OC(=O)CCC(=O)Nc2ccc(S(=O)(=O)Nc3cc(C)on3)cc2)cc1 | - | - | - | - | - | -
Cc1nn(Cc2ccc(Cl)c(Cl)c2)c(C)c1NC(=O)c1noc2c1CCCCC2 | - | - | - | - | 6.6µM | -
O=c1c(-c2ccc(O)cc2)coc2cc(OC3OC(CO)C(O)C(O)C3O)ccc12 (stereo not given) | - | - | 43 | 20 | - | -
Cn1c(SCC(=O)NC2CC2)nnc1-c1ccc(Cl)cc1 | - | . | . | . | - | .
CCN1C(=O)c2ccccc2S(=O)(=O)c2ccc(C(=O)NCCOC)cc21 | - | - | - | - | - | -
O=C(O)/C(=C\c1ccc(O)cc1)c1cccc2ccccc12 | . | - | . | . | . | .
O=C(CSc1nc2ccccc2c(=O)n1C1CC1)NCc1ccccc1 | - | - | - | - | 15µM | -
O=C(CNC(=O)c1ccc(Br)o1)NCc1ccc(Cl)cc1Cl | - | - | - | - | - | .
SMILES | Pf growth 48h | NS1 function inh | Shiga inhibitor | Cycloheximide cs | Pf growth 96h | Giardia FBPA inh
Cc1cc(C)c2nc(N3CCC(C(=O)NCc4cccnc4)CC3)sc2c1 | - | . | 86.4 | 21.5 | - | -
Cc1ccc(OCC(=O)Nc2nnc(C3CCCO3)s2)c(Br)c1 (stereo not given) | - | . | 70 | - | ? | -
Cc1ccc(NC(=O)C2CCCN2C(=O)NC2CCCCC2)cc1 (stereo not given) | - | - | - | - | ? | -
CC1CN(C(=O)COC(=O)c2ccc(F)cc2Cl)CC(C)O1 (stereo not given) | - | - | - | - | - | -
CSc1ccc(Cl)c(C(=O)OCC(=O)N2CCN(c3ccccc3)CC2)c1 | - | . | . | . | - | .
Cc1cc(Cl)ccc1OCC(=O)OCC(=O)NC1CCS(=O)(=O)C1 (stereo not given) | - | . | . | . | - | .
COC(=O)c1ccc2c(=O)n(CC3CCCO3)c(SCC(=O)Nc3ccccc3Cl)nc2c1 (stereo not given) | . | - | - | - | 10µM | -
O=C(Nc1ccc2c(c1)OCO2)c1ccc(=O)[nH]n1 | - | - | 52 | 18 | - | -
CNC(=S)Nc1cccc([N+](=O)[O-])c1 | - | . | - | - | -[5.75 µM] | -
Cc1cccc(NCc2nc3ccccc3n2C)c1 | - | - | - | - | . | -
NS(=O)(=O)c1ccc(NC(=O)CSc2ccccn2)cc1 | - | - | - | - | - | -
COc1cc(/C=C(/C#N)c2ccc(F)cc2)ccc1OCc1ccc(C(=O)O)o1 | - | - | - | - | . | -
CCN(CC)S(=O)(=O)c1ccc(/C=C/C(=O)Nc2ccc(F)c(F)c2F)cc1 | 9.3µM | - | 38 | 36 | ? | -
CCC(C)Sc1nc2c(c(=O)[nH]c(=O)n2C)n1Cc1ccccc1Cl (stereo not given) | 12µM | - | - | - | ? | -
COc1cc(-c2coc3cc(O[C@H]4OC(CO)C(O)C(O)C4O)c(OC)c(O)c3c2=O)cc(O)c1OC (stereo not given in full) | . | . | . | . | . | -
Cc1cccc(NC(=S)NCc2ccc(F)cc2)c1C | ? | - | - | - | ? | -
CN(C)c1ccc(N2C(=NC(=O)CC3CCCCC3)SC3CS(=O)(=O)CC32)cc1 (stereo not given) | - | - | - | - | ? | .
CCC1=NN(C(=O)c2cccc(Br)c2)C(O)(c2ccc(Br)cc2)C1 (stereo not given) | ? | - | 70 | 41 | ? | -
Cc1nn(CCC#N)c(C)c1Oc1ccccc1O | - | - | - | - | - | -
Cc1ccc(-n2c(Cc3cccn3C)nnc2SCC(=O)Nc2ccc3c(c2)OCO3)cc1 | 14.7µM | - | - | - | ? | -
COc1ccc(N=C2S/C(=C\c3ccco3)C(=O)N2CC(C)C)cc1 | ? | - | - | - | ? | -
Cc1ccccc1OCCn1cnc2c(N)ncnc21 | - | - | - | 11 | - | -
O=C(c1cccc([N+](=O)[O-])c1)c1ccccn1 | - | - | - | - | - | -
O=C(COC(=O)c1cc(-c2ccc(Cl)s2)nc2ccccc12)NCc1ccco1 | - | - | - | 15.8 | . | -
NC(=O)c1sc(=S)n2c1[nH]c(=O)c1sccc12 | -[5.75 µM] | . | - | - | - | -
SMILES | Pf growth 48h | NS1 function inh | Shiga inhibitor | Cycloheximide cs | Pf growth 96h | Giardia FBPA inh
C=CCc1c(C)nc(N2CCSCC2)[nH]c1=O | - | - | - | - | - | -
Fc1ccccc1NC(=S)NCCc1cccc(Cl)c1 | - | - | 78 | 40 | ? | .
COc1ccc(S(=O)(=O)N2CCCCC2)cc1NC(=O)CSc1ncnc2ccccc12 | 12µM | - | - | - | 2.3µM | -
CCOC(=O)C1=C(c2ccccc2)Nc2ncnn2C1c1cccc(OC)c1OC (stereo not given) | ? | - | - | - | 1.9µM | -
Cc1ccnc(NC(=O)c2cccc(NC(=O)CC3SC(N4CCCCC4)=NC3=O)c2)c1 (stereo not given) | ? | . | . | . | 8.28µM | .
CCOC(=O)c1c(NC(=O)/C=C/c2ccc(C)o2)sc(C)c1C | - | - | - | - | - | -
C/C(=C\C(=O)c1ccc(Br)cc1)NCc1ccccc1 | . | - | - | 19 | - | -
CC(=O)Nc1sc2c(c1C#N)CCN(Cc1ccccc1)C2 | - | - | - | - | - | ?
Cc1ccc(-c2noc(CN3C(C)CCCC3C)n2)cc1 (stereo not given) | ? | - | - | 22 | ? | -
Cc1cccc(CSCc2ccc(C(=O)O)o2)c1 | - | - | - | 16 | - | -

Compound activity (PubChem)
